Experimental data as given in PubChem BioAssay (Tox21).
Inconclusive results are not listed. Entries that show only a call come without a potency. The source made the active and inactive calls. Calls follow the shape of the dose curve; as a rule, active = well fitted cell-killing curve with a large enough effect in the repeat runs; inconclusive = weak or mixed curves, or effect the other way; inactive = flat fitted curve, though single readings scatter.

Assay: cAMP Responsive Elements (CRE) small molecule agonists, cell-based qHTS assay: qHTS cell viability counter screen (AID 2060914); also: nearly all actives have a fitted effect of over 50% in size
In short: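 In the same wells as the reporter read, viability of CRE-bla HEK 293T cells was quantified by CellTiter-Glo luminescence after a 3 h compound exposure.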

| Compound | Potency |
| --- | --- |
| CCCCOCN(C(=O)CCl)c1c(CC)cccc1CC | inactive |
| ClCCCCl | inactive |
| Cc1ccccc1CO[C@@H]1C[C@@]2(C(C)C)CC[C@]1(C)O2 | inactive |
| Cc1ccc2cc(C)ccc2c1 | inactive |
| Nc1ccc(Cl)c(Cl)c1 | inactive |
| O=C1OC(CCN2CCCCC2)OC1(c1ccccc1)c1ccccc1 (centres undefined) | inactive |
| CC(C)C(=O)OCC(C)(C)C(OC(=O)C(C)C)C(C)C (centres undefined) | inactive |
| C=CCC1=C(C)[C@@H](OC(=O)[C@@H]2[C@@H](C=C(C)C)C2(C)C)CC1=O | inactive |
| OCC(Cl)CCl (centres undefined) | inactive |
| CC(c1ccccc1)(c1ccc(O)cc1)c1ccc(O)cc1 | inactive |
| CC1COC(Cn2cncn2)(c2ccc(Oc3ccc(Cl)cc3)cc2Cl)O1 (centres undefined) | inactive |
| ClCc1ccccc1Cl | inactive |
| Cc1ccccc1[N+](=O)[O-] | inactive |
| CCCCCCCCCCOC(=O)c1ccccc1C(=O)OCCCCCCCCCC | inactive |
| CN(N=O)c1ccc([N+](=O)[O-])cc1 | inactive |
| O=C(N[C@H](c1ccccc1)[C@@H]1CN2CCC1CC2)c1c(Cl)ccc(C(F)(F)F)c1Cl | inactive |
| CCCCN=C=O | inactive |

| Compound | Potency |
| --- | --- |
| C=CC(=O)OCC(CC)(COC(=O)C=C)COC(=O)C=C | inactive |
| Cc1cc(N=Nc2ccccc2C)ccc1N | inactive |
| CN(CCCC(=O)c1cccnc1)N=O | inactive |
| COC(=O)c1ccc(CBr)cc1 | inactive |
| CC(C)(C)C(=O)Cl | inactive |
| O=C(c1ccccc1)C(Cl)Cl | inactive |
| CO/C=C(/C(=O)OC)c1ccccc1COc1cccc(C(F)(F)F)n1 | inactive |
| CO/N=C(\C(=O)OC)c1ccccc1CO/N=C(\C)c1cccc(C(F)(F)F)c1 | inactive |
| CCSC(=O)N1CCCCCC1 | inactive |
| COC(=O)COc1ccc(Cl)cc1Cl | inactive |
| N#C/C=C/C#N | inactive |
| CCCOC(=O)c1cncn1C(C)c1ccccc1 (centres undefined) | inactive |
| FC(F)C(F)(F)OCC(Cn1cncn1)c1ccc(Cl)cc1Cl (centres undefined) | inactive |
| Nc1ccccc1C(=O)OC/C=C/c1ccccc1 | inactive |
| Cc1ccc(S(=O)(=O)N[C@@H](CCCCN)C(=O)CCl)cc1 | inactive |
| CCOP(=S)(OCC)Oc1cc(Cl)c(Br)cc1Cl | inactive |
| N#Cc1cc(I)c(O)c(I)c1 | inactive |
